From PubChem BioAssay (EPA / NIEHS)
The source made the active and inactive calls. How the source made its calls: active means hit-call score of the fitted dose curve at least 0.9, where 1 is the maximum; inactive means score below 0.9.

How the values were obtained:
[1] = BSK_hDFCGF_SRB: Viability Assessment in the BioMAP Diversity Plus: hDFCGF Assay (AID 2283061); settings: primary human foreskin fibroblasts;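 further: cells exposed to compound for 24 h before the read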
Outline: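 SRB-based viability read on primary human skin fibroblasts at 24 h: TCA fixation, 0.1% dye, 560 nm. Gain or loss of signal is fitted against the DMSO negative control.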

[2] = read-out: TIMP metallopeptidase inhibitor 1 (TIMP1), TIMP1 (gene 7076); assay: BSK_hDFCGF_TIMP1: BioMAP Diversity Plus: hDFCGF Assay for TIMP metallopeptidase inhibitor 1 (TIMP1) Biomarker Activity (AID 2283062); settings: primary human foreskin fibroblasts; actives raise or lower the signal
Outline: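 Bidirectional curve fitting against DMSO baseline yielded this endpoint, based on ELISA detection of TIMP-1 in primary human foreskin fibroblasts exposed to compound for 24 h.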

[3] = read-out: Monokine induced gamma interferon (MIG), CXCL9 (gene 4283); assay: BSK_hDFCGF_MIG: BioMAP Diversity Plus: hDFCGF Assay for Monokine induced gamma interferon (MIG) Biomarker Activity (AID 2283063); settings: primary human foreskin fibroblasts; actives raise or lower the signal
Outline: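 Endpoint derived by bidirectional fitting relative to DMSO; MIG quantified via ELISA in primary human foreskin fibroblasts harvested 24 h after dosing.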

[4] = read-out: Matrix Metallopeptidase 1 (MMP1), MMP1 (gene 4312); assay: BSK_hDFCGF_MMP1: BioMAP Diversity Plus: hDFCGF Assay for Matrix Metallopeptidase 1 (MMP1) Biomarker Activity (AID 2283064); settings: primary human foreskin fibroblasts; actives raise or lower the signal
Outline: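 Primary human foreskin fibroblasts in the hDFCGF system were dosed with test chemical, and MMP1 was measured by ELISA 24 h later. Values come from bidirectional curve fitting against the DMSO baseline.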

[5] = read-out: Vascular cell adhesion molecule 1 (VCAM1), VCAM1 (gene 7412); assay: BSK_hDFCGF_VCAM1: BioMAP Diversity Plus: hDFCGF Assay for Vascular cell adhesion molecule 1 (VCAM1) Biomarker Activity (AID 2283065); settings: primary human foreskin fibroblasts; actives raise or lower the signal;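 on AC50: VCAM-1 protein level quantified by ELISA after 24 h chemical exposure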
Outline: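 Measured after 24 h chemical treatment of primary human skin fibroblasts, VCAM-1 was detected by ELISA and concentration-response analysed in both directions versus DMSO vehicle.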

[6] = read-out: Intercellular Adhesion Molecule 1 (ICAM1), ICAM1 (gene 3383); assay: BSK_KF3CT_ICAM1: BioMAP Diversity Plus: KF3CT Assay for Intercellular Adhesion Molecule 1 (ICAM1) Biomarker Activity (AID 2283067); settings: primary human keratinocytes with fibroblasts; actives raise or lower the signal
Outline: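 Bidirectional curve fitting against a DMSO baseline was applied to ICAM-1 ELISA signal from primary human skin co-cultures harvested 24 h after treatment, with SRB staining of parallel wells for overt cytotoxicity.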

[7] = read-out: Interferon-gamma inducible Protein 10 (IP10), CXCL10 (gene 3627); assay: BSK_KF3CT_IP10: BioMAP Diversity Plus: KF3CT Assay for Interferon-gamma inducible Protein 10 (IP10) Biomarker Activity (AID 2283068); settings: primary human keratinocytes with fibroblasts; actives raise or lower the signal
Outline: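 KF3CT co-culture (keratinocytes + foreskin fibroblasts), 24 h compound, IP-10 by ELISA; bidirectional fit vs DMSO baseline.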

[8] = BSK_KF3CT_SRB: Viability Assessment in the BioMAP Diversity Plus: KF3CT Assay (AID 2283069); settings: primary human keratinocytes with fibroblasts;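 further: total protein by sulforhodamine B staining as a cytotoxicity measure; read 24 h after compound addition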
Outline: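 Human primary keratinocyte plus foreskin fibroblast co-culture exposed to chemicals for 24 h. Total protein measured by 0.1% sulforhodamine B staining after 10% TCA fixation, read at 560 nm; bidirectional fitting versus DMSO baseline.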

[9] = read-out: Interleukin-1 alpha (IL1a), IL1A (gene 3552); assay: BSK_KF3CT_IL1a: BioMAP Diversity Plus: KF3CT Assay for Interleukin-1 alpha (IL1a) Biomarker Activity (AID 2283070); settings: primary human keratinocytes with fibroblasts; actives raise or lower the signal
Outline: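 Human keratinocyte plus foreskin fibroblast primary co-culture, sampled 24 h after chemical dosing. IL-1a measured by ELISA; responses fitted bidirectionally against DMSO baseline (negative control), so gain or loss of signal both count.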

[10] = read-out: TIMP metallopeptidase inhibitor 2 (TIMP2), TIMP2 (gene 7077); assay: BSK_KF3CT_TIMP2: BioMAP Diversity Plus: KF3CT Assay for TIMP metallopeptidase inhibitor 2 (TIMP2) Biomarker Activity (AID 2283071); settings: primary human keratinocytes with fibroblasts; actives raise or lower the signal
Outline: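 Keratinocyte–fibroblast co-culture, 24 h exposure; TIMP-2 ELISA, DMSO-normalised bidirectional fit. Parallel SRB (0.1%, TCA-fixed, 560 nm) total-protein staining gauges cytotoxicity.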

[11] = read-out: Transforming growth factor beta 1 (TGFb1), TGFB1 (gene 7040); assay: BSK_KF3CT_TGFb1: BioMAP Diversity Plus: KF3CT Assay for Transforming growth factor beta 1 (TGFb1) Biomarker Activity (AID 2283072); settings: primary human keratinocytes with fibroblasts; actives raise or lower the signal
Outline: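 Signal changes in either direction, relative to DMSO, define activity here. TGF-b1 is read by ELISA from a human keratinocyte-fibroblast co-culture 24 h post-dose.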

[12] = read-out: C-C motif chemokine 2 (Homo sapiens) (UniProt P13500); assay: BSK_KF3CT_MCP1: BioMAP Diversity Plus: KF3CT Assay for Monocyte Chemoattractant Protein 1 (MCP1/CCL2) Biomarker Activity (AID 2283073); settings: primary human keratinocytes with fibroblasts; actives raise or lower the signal
Outline: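 Biomarker MCP-1 is measured by ELISA in primary human keratinocytes co-cultured with foreskin fibroblasts, 24 h after chemical treatment; DMSO serves as the negative control and activity baseline.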

[13] = read-out: Matrix Metallopeptidase 9 (MMP9), MMP9 (gene 4318); assay: BSK_KF3CT_MMP9: BioMAP Diversity Plus: KF3CT Assay for Matrix Metallopeptidase 9 (MMP9) Biomarker Activity (AID 2283074); settings: primary human keratinocytes with fibroblasts; actives raise or lower the signal;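 on AC50: MMP9 protein level quantified by ELISA in the co-culture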
Outline: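 Keratinocyte plus foreskin fibroblast human primary skin co-culture was dosed with chemical and MMP-9 was quantified by ELISA 24 h later. Bidirectional curve fitting used DMSO as negative control and activity baseline.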

[14] = read-out: urokinase plasminogen activator (uPA), PLAU (gene 5328); assay: BSK_KF3CT_uPA: BioMAP Diversity Plus: KF3CT Assay for urokinase plasminogen activator (uPA) Biomarker Activity (AID 2283075); settings: primary human keratinocytes with fibroblasts; actives raise or lower the signal
Outline: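 Human keratinocyte plus foreskin fibroblast primary co-culture exposed to chemical for 24 h. uPA levels were quantified by ELISA, and activity was fitted bidirectionally against a DMSO negative-control baseline.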

CD40, CD40 (gene 958) = assay: BSK_LPS_CD40: BioMAP Diversity Plus: LPS Assay for CD40 Biomarker Activity (AID 2283076); settings: primary human HUVEC with PBMC; actives raise or lower the signal
Outline: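 Using a multiplexed primary human co-culture (umbilical vein endothelium plus PBMC), CD40 was read by ELISA 24 h after dosing, with cytotoxicity tracked by sulforhodamine B staining of parallel cultures and activity fitted bidirectionally versus DMSO.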

[15] = read-out: E-selectin (Homo sapiens) (UniProt P16581); assay: BSK_LPS_Eselectin: BioMAP Diversity Plus: LPS Assay for Eselectin Biomarker Activity (AID 2283077); settings: primary human HUVEC with PBMC; actives raise or lower the signal
Outline: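 Dose chemical onto LPS-driven HUVEC/PBMC co-culture; after 24 h, run ELISA for E-selectin; fit up- and down-going responses relative to DMSO control.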

[16] = read-out: Interleukin-8 (IL8), CXCL8 (gene 3576); assay: BSK_LPS_IL8: BioMAP Diversity Plus: LPS Assay for Interleukin-8 (IL8) Biomarker Activity (AID 2283078); settings: primary human HUVEC with PBMC; actives raise or lower the signal
Outline: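 In this LPS system, chemical-treated human umbilical vein endothelium/PBMC co-cultures were harvested at 24 h for IL-8 ELISA.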

[17] = BSK_LPS_SRB: Viability Assessment in the BioMAP Diversity Plus: LPS Assay (AID 2283079); settings: primary human HUVEC with PBMC;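 further: total protein by sulforhodamine B absorbance as a cytotoxicity measure; measured one day after compound addition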
Outline: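 Cytotoxicity endpoint in human endothelial–PBMC co-culture: 24 h exposure, then SRB (0.1%) staining, 560 nm read.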

[18] = read-out: Interleukin-1 alpha (IL1a), IL1A (gene 3552); assay: BSK_LPS_IL1a: BioMAP Diversity Plus: LPS Assay for Interleukin-1 alpha (IL1a) Biomarker Activity (AID 2283080); settings: primary human HUVEC with PBMC; actives raise or lower the signal
Outline: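 Primary human HUVEC and PBMC co-culture stimulated with LPS is dosed and harvested at 24 h. Both increases and decreases in ELISA-measured IL-1a are scored relative to DMSO.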

[19] = read-out: Plasminogen activator inhibitor-1 (PAI1), SERPINE1 (gene 5054); assay: BSK_hDFCGF_PAI1: BioMAP Diversity Plus: hDFCGF Assay for Plasminogen activator inhibitor-1 (PAI1) Biomarker Activity (AID 2283066); settings: primary human foreskin fibroblasts; actives raise or lower the signal
Outline: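 PAI-1 levels, determined by ELISA, served as the endpoint in human foreskin fibroblast cultures exposed to compound for 24 h, with DMSO as baseline.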

Measured: AC50

E-selectin (Homo sapiens), sequence (P16581 whole entry, looked up): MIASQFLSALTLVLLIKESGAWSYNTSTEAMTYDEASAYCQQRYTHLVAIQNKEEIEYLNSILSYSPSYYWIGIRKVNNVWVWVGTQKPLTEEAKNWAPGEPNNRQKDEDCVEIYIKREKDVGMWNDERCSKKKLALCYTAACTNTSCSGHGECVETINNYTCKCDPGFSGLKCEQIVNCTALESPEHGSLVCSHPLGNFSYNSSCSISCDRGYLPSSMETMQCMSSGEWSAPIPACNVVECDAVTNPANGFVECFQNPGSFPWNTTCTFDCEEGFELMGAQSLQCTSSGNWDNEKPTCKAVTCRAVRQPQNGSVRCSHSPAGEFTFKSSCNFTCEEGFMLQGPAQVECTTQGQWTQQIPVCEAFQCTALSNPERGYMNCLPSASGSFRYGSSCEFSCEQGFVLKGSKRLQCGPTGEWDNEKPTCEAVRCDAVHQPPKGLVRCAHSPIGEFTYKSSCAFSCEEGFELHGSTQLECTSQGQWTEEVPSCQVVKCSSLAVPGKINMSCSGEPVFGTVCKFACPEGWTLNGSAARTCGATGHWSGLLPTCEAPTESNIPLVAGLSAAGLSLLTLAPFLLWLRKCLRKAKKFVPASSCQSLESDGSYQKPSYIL

ClCC(Cl)CCl
not listed: [19]
inactive: all other assays above

C=C(C)C(=O)[O][Sn]([CH2]CCC)([CH2]CCC)[CH2]CCC
active: [1] 0.242 µM | [2] 0.344 µM | [3] 0.148 µM | [4] 0.148 µM | [5] 0.148 µM | [19] 0.254 µM | [6] 0.354 µM | [7] 0.181 µM | [8] 0.282 µM | [9] 0.148 µM | [10] 0.148 µM | [11] 0.148 µM | [13] 0.148 µM | [14] 0.148 µM | CD40, CD40 (gene 958) 0.148 µM | [15] 0.148 µM | [16] 0.38 µM | [17] 0.148 µM | [18] 0.148 µM

O=C(Nc1ccc2[nH]ccc2c1)c1cc2cc(F)ccc2n1Cc1cccc(F)c1
active: [1] 3.36 µM | [2] 3.93 µM | [3] 4.77 µM | [4] 3.37 µM | [5] 2.65 µM | [19] 2.69 µM | [6] 8.14 µM | [7] 7.21 µM | [8] 5.91 µM | [9] 6.68 µM | [10] 7.19 µM | [11] 6.88 µM | [12] 6.52 µM | [13] 4.6 µM | [14] 8.64 µM | CD40, CD40 (gene 958) 8.35 µM | [15] 12.4 µM | [16] 10.4 µM | [17] 13.2 µM | [18] 7.97 µM

CCOP(=S)(OCC)Oc1ccc(S(C)=O)cc1 (stereo unspecified)
not listed: [19]
inactive: all other assays above

COP(=S)(OC)Oc1c(Cl)cc(C)cc1Cl
active: [5] 20 µM | [13] 20 µM | [17] 27.7 µM | [18] 0.108 µM
inactive: all other assays above

CCCCC(CC)CO[N+](=O)[O-] (stereo unspecified)
active: [7] 30.2 µM | [8] 36.4 µM | [10] 31.7 µM | [12] 30.4 µM | [13] 34.7 µM | [14] 35.3 µM
not listed: [6]
inactive: all other assays above
